In PubChem BioAssay (NCATS):
Results filed as inconclusive are left out. Calls of active or inactive are those of the source. Calls come from the whole dose curve; as a rule, active = well fitted inhibition curve with a large enough effect; inconclusive = small, poorly fitted or top-dose-only effect; inactive = flat fitted curve, though single readings scatter.
% is set by controls: 0 for no effect and ±100 for the full control effect; potency is the fitted concentration of half-maximal effect.

What follows are compounds tested on NIH3T3 (assay: Cytotoxic Profiling of Annotated Libraries Using Quantitative High-Throughput Screening (AID 1296008; note: nearly all actives have a fitted effect of over 60% in size)). Details: Five cell lines viability, CellTiter-Glo ATP luminescence, 48-72 h; max response: hits give low values.
Outline: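 Cytotoxicity was measured as CellTiter-Glo ATP luminescence, read after 10 min at room temperature. Compound treatment of the cells lasted 48 or 72 hr at 37 degrees Celsius in a qHTS format.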
For `OC[C@H]1O[C@@H](OC(CCCCc2ccc(O)cc2)CCc2ccc(O)cc2)[C@H](O)[C@@H](O)[C@@H]1O` (some centres not stated), the max response was -27.4% (inactive).
`C=C1CC[C@@H]2[C@](C)(CO[C@@H]3O[C@H](CO)[C@@H](O)[C@H](O)[C@H]3O)[C@H](O)CC[C@@]2(C)[C@@H]1C/C=C1/C(=O)OC[C@H]1O` was tested, and the max response was 2.12% (inactive).
`C=CC(C)(C)C12C=C(OC)C(=O)N3C(C(C)C)C(=O)NC31N(OC)c1ccccc12` (configuration not stated) was tested, and the max response was -14.5% (inactive).
`Cc1cc(O)c(-c2ccc([C@@H](C)CN(C)C)cc2)c2c1[nH]c(=O)c1sccc12` was tested, and the Potency was 231 nM (active).
With `COc1c2c(cc3c1-c1c(cc4c(c1OC)OCO4)CC(C)C(C)C3)OCO2` (configuration not stated) the max response was -11.8% (inactive).
`CC(=O)N[C@@H](CCCCN)C(=O)N(C)[C@@H](CC(C)C)C(=O)N[C@H](C(=O)N(C)[C@@H](Cc1ccccc1)C(=O)N[C@H](Cc1ccccc1)C(N)=O)C(C)C` was tested, and the max response was -4.99% (inactive).
For `COc1cc(C)c(C(=O)O[C@H]2[C@@H](OC(C)=O)[C@H](n3ccc(=O)[nH]c3=O)O[C@@H]2CO)c(OC)c1`, the max response was -14.4% (inactive).
